# Assay outcomes (PubChem)
# Compounds with a hit are over-represented: about 12% of the library has one in this group of screens.
# G9a block – blocks human histone lysine methyltransferase G9a. G9a H3K9 monomethylation, AlphaScreen, 2 h. Q96KQ7. actives 8.8% (n = 350,000). Potency, µM (doses to about 102 µM), usual class: inhibitors; note: nearly all actives have a fitted effect of over 75% in size
# Target sequence (Q96KQ7 913-1193 limits assumed): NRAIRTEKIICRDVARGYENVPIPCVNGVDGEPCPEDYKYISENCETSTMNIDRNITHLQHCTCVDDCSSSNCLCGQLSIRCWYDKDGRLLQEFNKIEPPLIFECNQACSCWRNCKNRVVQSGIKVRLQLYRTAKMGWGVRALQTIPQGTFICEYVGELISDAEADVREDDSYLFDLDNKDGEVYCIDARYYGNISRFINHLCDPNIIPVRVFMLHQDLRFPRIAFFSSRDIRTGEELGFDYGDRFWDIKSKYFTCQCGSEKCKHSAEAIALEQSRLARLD
#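 Using a bead-based AlphaScreen, monomethylated H3K9 product from 2 h room-temperature reactions (G9a 20 nM, peptide 500 nM, SAM 20 uM) was detected with 0.5 ug/mL rabbit anti-H3K9me1 antibody.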
# Sfp inh – inhibitors of Bacillus subtilis Sfp phosphopantetheinyl transferase. Q9F4F7. Biochemical Sfp PPTase activity, qHTS. Potency, µM, hits mostly inhibitors. actives 3.5% (n = 310,000);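 note: the enzyme is Sfp with the accession as filed and its product quenches rhodamine fluorescence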
#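 Step 1, compound plus 15 nM Sfp-PPTase, 15 min, room temperature. Step 2, add rhodamine-CoA (5 uM) and BHQ-2-YbbR (12.5 uM). Step 3, read 525/598 nm fluorescence at 0 and 30 min.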
# HP1b binding inh – blocks HP1-beta chromodomain binding to methylated histone tails; P83916; AlphaScreen HP1-beta / biotin-H3K9me3 peptide binding; Potency, µM (top dose mostly 114 µM), most hits filed as inhibitors; actives 0.56% (n = 390,000); AID 540317; note: nearly all actives have a fitted effect of over 70% in size
# Target sequence (P83916 whole entry, looked up): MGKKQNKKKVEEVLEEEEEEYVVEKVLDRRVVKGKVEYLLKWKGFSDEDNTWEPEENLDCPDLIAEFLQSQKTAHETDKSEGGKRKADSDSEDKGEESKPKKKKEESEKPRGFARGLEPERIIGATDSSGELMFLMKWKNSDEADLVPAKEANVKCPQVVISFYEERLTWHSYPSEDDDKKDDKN
#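 Compound inhibition of the preformed complex between 50 nM HP1-beta and 50 nM biotinylated H3K9me3 peptide was read by AlphaScreen. Buffer was PBS pH 7.4 with 0.01% Tween-20. Incubations ran 30 min at room temperature, with 10 ug/mL donor/acceptor beads.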
# BAZ2B inh – blocks human BAZ2B; Q9UIF8; AlphaScreen BAZ2B-H3K14Ac peptide displacement; Potency, µM (series often up to 114 µM), most hits filed as inhibitors; actives 4.4% (n = 360,000); AID 504333; note: nearly all actives have a fitted effect of over 60% in size
#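 Protein-peptide AlphaScreen: BAZ2B 50 nM, b-H3K14Ac 50 nM, 1x PBS pH 7.4 + 0.01% Tween-20. Preincubation 30 min RT; cpd 30 min RT (top 110 uM); beads 20 min RT, light-protected.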
# PLK1 PBD inh – PLK1 (human) polo-box domain binding inhibition. Potency, µM, actives largely listed as inhibitors. actives 2.8% (n = 360,000). Plk1 PBD binding of FITC phosphopeptide, fluorescence polarization. P53350; note: series mostly up to about 57 µM; nearly all actives have a fitted effect of over 65% in size
# JMJD2A Tudor inh – inhibitors of human JMJD2A Tudor domain; AlphaScreen JMJD2A-Tudor / H3K4me3 peptide binding; O75164; Potency, µM (doses to about 114 µM), actives largely listed as inhibitors; actives 4.4% (n = 390,000); note: nearly all actives have a fitted effect of over 50% in size
# Numbers stand for hits; . = inactive; ? = inconclusive; / = not tested or not shown; [ ] = remark or other dose. Calls come from the whole dose curve; as a rule, active = well fitted curve in the direction sought with a large enough effect; inconclusive = small, poorly fitted or top-dose-only effect, or another doubt; inactive = no such curve, though single readings can be large; an effect the other way counts as inactive or inconclusive.
SMILES,G9a block,Sfp inh,HP1b binding inh,BAZ2B inh,PLK1 PBD inh,JMJD2A Tudor inh
COc1ccc(CNC(=O)C[C@@H]2C[C@H]3c4cc(NC(=O)NC5CCCC5)ccc4O[C@H]3[C@H](CO)O2)cc1,/,/,/,/,.,/
Cc1nccc(-c2cc(-c3ccc(Cl)cc3Cl)no2)n1,.,.,.,.,.,.
COc1cccc(NC(=O)CN(C)C(=O)c2ccc3[nH]c4c(c3c2)CC(C)CC4)c1 (centres undefined),35.5µM,/,.,39.8µM,.,?
NS(=O)(=O)c1ccc(NC(=S)NCc2ccccc2)cc1,11.2µM,56.2µM,?,.,11.9µM,.
O=C(CSc1ncnc2nc[nH]c12)c1ccc([N+](=O)[O-])cc1,/,44.7µM,.,79.4µM,.,.
COc1ccc(/C(C)=N/NC(=O)Cn2nc([N+](=O)[O-])cc2C)cc1,/,.,.,.,.,.
COc1ccc(CNC2CCSc3ccccc32)cc1OC (centres undefined),10µM,.,?,50.1µM,.,8.91µM
COc1cc(C)c(NC(=S)Nc2ccc(C)c(Cl)c2)cc1OC,?,.,?,.,?,.
O=C(/C=C/c1ccco1)N1CCc2ccccc21,40µM,?,.,/,.,.
COc1ccc(CCNC(=O)c2ccc3c(c2)CCN3S(C)(=O)=O)cc1OC,.,/,.,.,/,.
COCCNC(=S)N1CCOCC1,.,.,.,.,.,.
Fc1ccc(CNC(=S)NCc2cccc(Cl)c2)cc1,?,.,.,.,.,.
COc1ccccc1NS(=O)(=O)c1ccc2oc(N)nc2c1,25µM,?,.,.,?,.
COc1ccc(C(=O)N2CCC3(CC2)CCN(c2cccc(-c4ccccc4)c2)CC3)cc1,.[12.7 µM],.,/,/,/,/
CC12CN3CC(=O)N4CC5(C)CN(CC(C)(C4)C5=O)C(=O)CN(C1)CC(C)(C3)C2=O,35.5µM,.,.,.,.,.
CCCCCNC(=O)C(C1CC1)n1c(=O)c(-c2ccco2)nc2ccccc21 (centres undefined),/,/,/,/,.,/
CCN(CC)S(=O)(=O)c1ccc(N2CCOCC2)c(NC(=O)CNCCc2ccccc2)c1,11µM,.,.,50µM,.,40µM
CCCCn1c(=O)[nH]c(=O)c2c1nc(-c1ccc(-c3ccccc3Br)o1)n2CCOC,16µM,40µM,.,.,.,.
CCCN(CCC)C(=O)Cn1c(=O)n(-c2cccc(C(F)(F)F)c2)c(=O)c2c(C)c(C)sc21,.,/,.,.,/,.
COc1ccc(OCCCN2CCCC(C)C2)cc1 (centres undefined),7.08µM,.,?,.,.,.
CC(=O)Nc1ccc(NC(=O)COC(=O)c2cc(S(=O)(=O)N(C)C)ccc2N2CCCC2)cc1,?,/,.,.,.,.
O=C(O)c1cc(-c2ccc(/C=C3\NC(=O)N(c4ccc(Cl)cc4)C3=O)o2)ccc1Cl,10µM,50µM,?,45µM,12µM,32µM
C[C@H]1COC(=O)[C@H](Cc2ccccc2)NC(=O)[C@@H](C)COC(=O)[C@H](Cc2ccccc2)NC1=O,/,.,/,/,/,/
O=C(Cn1ncc2c3ccccc3n(Cc3cccc(Cl)c3)c2c1=O)NC1CCCCCC1,.,/,.,?,/,?
CCCCN(C)S(=O)(=O)c1cc2c(cc1Br)CCN2C(=O)C1CC1,/,/,.,/,.,.
SMILES,G9a block,Sfp inh,HP1b binding inh,BAZ2B inh,PLK1 PBD inh,JMJD2A Tudor inh
CCCN1CNc2c(c(=O)[nH]c(=S)n2CCc2cc(Cl)cc(Cl)c2)C1,/,/,.,/,/,.
Cc1cccc(-n2cnc3cc(C(=O)NC4CCCCCC4)ccc32)c1,?,/,.,.,/,.
O=C(NCc1ccc(F)cc1)c1ccc(CSc2nc3ccncc3n2Cc2ccc(F)cc2)cc1,.,/,.,.,/,.
O=[N+]([O-])c1cccc(S(=O)(=O)Nc2cccc(-c3ccc(N4CCCC4)nn3)c2)c1,.[0.501 µM],/,.,.,.,.
CCOc1ccc2[nH]cc(S(=O)(=O)c3ccc(C)cc3)c(=O)c2c1,.,.,.,.,.,.
CC(=O)Nc1nnc(SCc2ccc(C(=O)Nc3ccccc3F)cc2)s1,45µM,.,.,.,.,.
CCCC1CCc2c(sc(N)c2C(N)=O)C1 (centres undefined),32µM,?,?,?,27µM,?
Cc1nc(N)sc1-c1csc(Nc2ncccn2)n1,?,.,?,?,?,?
Cc1oc2ccc(O)c(CN3CCOCC3)c2c1C(=O)c1ccc(Cl)cc1,?,.,.,.,.,.
Cc1ccc(C(=O)NC2=NCCS2)cc1,.[12.7 µM],.,/,?,/,/
COC(=O)c1ccc(CSc2nc(C)nc3sc(C)c(C)c23)o1,?,25µM,.,?,.,.
O=C(COc1ccc(Cl)cc1)NCc1ccc(F)cc1,.,.,.,.,27µM,?
CC(C)n1nnnc1SCC(=O)c1ccc2c(c1)OCCO2,.,.,.,.,30µM,.[11.4 µM]
COc1ccc2[nH]c(C)c(CCNC(=S)Nc3cc(C)cc(C)c3)c2c1,.,.,?,28µM,.,50µM
Clc1cc(Br)ccc1OCCOCCN1CCCC1,40µM,.,?,?,.,32µM
O=[N+]([O-])c1cccc(C(=S)N2CCN(c3ccccc3)CC2)c1,8.91µM,31.6µM,?,?,11.9µM,.
Cc1cccc(N2CCN(C(=O)c3cn(C4CCCCC4)c(=O)c4c3c3ccccc3n4C)CC2)c1C,.,/,.,.,/,.
Cc1ccc(C2(CCNCc3ccc(N(C)C)cc3)CCOC(C(C)C)C2)cc1 (centres undefined),?,.,?,35µM,.,40µM
O=C(CC(c1ccccc1)c1cc(Br)ccc1O)NCC1(c2ccccc2)CCCC1 (centres undefined),.,/,.,?,/,.
COc1ccc(NC2CCCN(C(=O)CCc3scnc3C)C2)cc1 (centres undefined),?,.,.,.,.,.
COCCNC(=O)COc1ccc(Br)cc1Cl,.[12.7 µM],.,.,.,.,.
Clc1ccc(-c2csc(N/N=C/c3cccnc3)n2)c(Cl)c1,?,?,.,?,.,?
Cc1cc(C)c2c(c1)N[C@H](c1cccs1)[C@@H]1CCO[C@H]21,.,.,.,.,.,.
